The supplement of paper PMC9694430

Columns and labels:
Test in all cases: thermal shift delta Tm vs DMSO control; higher = stronger stabilization (binding)
Conditions in all cases: 12.5 µM; protein concentration 2 µM
[1] = system: LOC_OS01G57100-cb003
Method in brief: (§1)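 Rice kinase domain constructs, made in E. coli and purified, were placed in 96-well plates at 2 μM in 19.5 μl of 100 mM potassium phosphate pH 7.5, 150 mM NaCl, 10% glycerol and 5 × SYPRO Orange, with compound in DMSO. A temperature ramp from 25°C to 95°C at 0.05°C/s was used for differential scanning fluorimetry. The melting temperature shift is a triplicate mean compared with DMSO-only protein, derived from Boltzmann fits.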

[2] = system: LOC_OS01G60330-cb001
Method in brief: as §1

[3] = system: LOC_OS01G60700-cb002
Method in brief: as §1

[4] = system: LOC_OS01G63280-cb003
Method in brief: as §1

[5] = system: LOC_OS01G67340-cb003
Method in brief: as §1

[6] = system: LOC_OS01G70970-cb002
Method in brief: as §1

[7] = system: LOC_OS02G07810-cb001
Method in brief: as §1

[8] = system: LOC_OS02G08530-cb003
Method in brief: as §1

[9] = system: LOC_OS02G14120-cb001
Method in brief: as §1

[10] = system: LOC_OS02G17970-cb001
Method in brief: as §1

[11] = system: LOC_OS02G45750-cb003
Method in brief: as §1

[12] = system: LOC_OS02G54510-cb004
Method in brief: as §1

[13] = system: LOC_OS03G04050-cb001
Method in brief: as §1

[14] = system: LOC_OS03G12390-cb001
Method in brief: as §1

[15] = system: LOC_OS03G27990-cb004
Method in brief: as §1

[16] = system: LOC_OS03G50450-cb001
Method in brief: as §1

[17] = system: LOC_OS03G50810-cb003
Method in brief: as §1

[18] = system: LOC_OS04G35114-cb001
Method in brief: as §1

[19] = system: T1, LOC_OS04G38480-cb003
T1 sequence (whole entry): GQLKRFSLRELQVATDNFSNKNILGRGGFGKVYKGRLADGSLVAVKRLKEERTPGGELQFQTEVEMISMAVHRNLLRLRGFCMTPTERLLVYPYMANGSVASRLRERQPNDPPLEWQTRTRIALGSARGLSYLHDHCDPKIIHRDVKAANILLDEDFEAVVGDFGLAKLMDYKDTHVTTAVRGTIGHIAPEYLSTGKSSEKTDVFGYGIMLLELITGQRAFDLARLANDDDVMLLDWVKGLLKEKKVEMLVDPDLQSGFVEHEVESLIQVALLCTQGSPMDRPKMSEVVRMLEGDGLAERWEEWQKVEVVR
Method in brief: as §1

[20] = system: T2, LOC_OS04G41100-cb001
T2 sequence (whole entry): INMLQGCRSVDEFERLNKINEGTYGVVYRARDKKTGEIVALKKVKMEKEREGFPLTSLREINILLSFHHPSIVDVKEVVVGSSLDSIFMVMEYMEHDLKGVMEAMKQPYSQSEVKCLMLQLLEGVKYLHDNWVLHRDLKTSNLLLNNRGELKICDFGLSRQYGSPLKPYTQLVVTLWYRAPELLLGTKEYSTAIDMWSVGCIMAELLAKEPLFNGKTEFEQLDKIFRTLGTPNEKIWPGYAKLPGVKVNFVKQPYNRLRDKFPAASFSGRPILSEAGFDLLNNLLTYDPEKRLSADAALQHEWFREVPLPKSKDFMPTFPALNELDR
Method in brief: as §1
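Also: purified Escherichia coli-expressed rice kinase domain construct.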

SMILES	thermal shift delta Tm [1]	thermal shift delta Tm [2]	thermal shift delta Tm [3]	thermal shift delta Tm [4]	thermal shift delta Tm [5]	thermal shift delta Tm [6]	thermal shift delta Tm [7]	thermal shift delta Tm [8]	thermal shift delta Tm [9]	thermal shift delta Tm [10]	thermal shift delta Tm [11]	thermal shift delta Tm [12]	thermal shift delta Tm [13]	thermal shift delta Tm [14]	thermal shift delta Tm [15]	thermal shift delta Tm [16]	thermal shift delta Tm [17]	thermal shift delta Tm [18]	thermal shift delta Tm [19]	thermal shift delta Tm [20]
CC(C)c1c2cc(-c3ccnc(NC4CCC(NC5CCOCC5)CC4)n3)ccc2nn1C (stereo not given)	0.61 °C	0.07 °C	0.86 °C	0.36 °C	0.46 °C	0.29 °C	0.41 °C	1.38 °C	4.79 °C	0.57 °C	1.08 °C	0.06 °C	0.41 °C	0.78 °C	0.18 °C	0.03 °C	1.01 °C	2.72 °C	0.69 °C	6.52 °C
CCn1c(=O)c(-c2ccc(-c3cncs3)cc2Cl)cc2cnc(Nc3ccc(N4CCN(C)CC4)cc3)nc21	1.89 °C	1.07 °C	0.86 °C	0.25 °C	1.37 °C	0.17 °C	0.59 °C	0.55 °C	-0.39 °C	0.23 °C	1.17 °C	0.43 °C	0.71 °C	-0.41 °C	0.34 °C	1.1 °C	0.27 °C	0.85 °C	0.15 °C	0.58 °C
COc1cccc(-n2c(=O)[nH]c3cc(Cl)n(-c4ccc(-c5cccc(OC)c5O)cc4)c3c2=O)c1	1.57 °C	1.05 °C	0.6 °C	0.13 °C	0.2 °C	0.23 °C	0.79 °C	0.98 °C	0.81 °C	0.69 °C	0.85 °C	0.06 °C	0.3 °C	0.12 °C	0.42 °C	0.22 °C	0.35 °C	0.59 °C	1.27 °C	0.29 °C
Oc1ccc(Nc2nc(-c3ccc(Cl)cc3)cs2)cc1	-1.22 °C	2.57 °C	-0.25 °C	3.13 °C	0.86 °C	1.06 °C	0.81 °C	-0.94 °C	0.14 °C	-0.04 °C	0.87 °C	-1.06 °C	1.13 °C	1.19 °C	1.07 °C	1.19 °C	1.34 °C	2.45 °C	-1.18 °C	0.69 °C
O=C(NOCC1CC1)c1ccc(F)c(F)c1Nc1ccc(I)cc1Cl	2.41 °C	2.82 °C	2.16 °C	0.93 °C	0.18 °C	1.09 °C	1.23 °C	1.11 °C	1.97 °C	1.54 °C	0.27 °C	-0.05 °C	1.06 °C	0.75 °C	0.28 °C	0.46 °C	0.83 °C	0.12 °C	1.28 °C	0.9 °C
O=c1cc(N2CCOCC2)oc2c(-c3ccccc3)cccc12	0.48 °C	1.07 °C	1.31 °C	0.43 °C	-0.28 °C	0.36 °C	1.28 °C	0.91 °C	0.08 °C	0.84 °C	0.29 °C	0 °C	0.47 °C	0.68 °C	-0.02 °C	0.21 °C	0.41 °C	0.16 °C	0.52 °C	0.8 °C
NC(=O)c1cnc2[nH]ccc2c1N[C@@H]1[C@@H]2CC3C[C@H]1C[C@@](O)(C3)C2	0.13 °C	10.2 °C	1.43 °C	3.87 °C	3.53 °C	6.42 °C	0.39 °C	3 °C	6.44 °C	0.82 °C	8.38 °C	2.49 °C	-0.03 °C	7.42 °C	4.38 °C	3.97 °C	4.9 °C	3.87 °C	2.99 °C	1.15 °C
